The sequences below were run against ANG (assay: pooled miR-30 sensor sort-seq; sequence = guide strand). Settings: shRNA.
Note: reference of the scale not given here.

Sequence | sensor-assay potency score (higher = more potent)
TTATCCTGAGCCAGGGTCGGTG | -1.46
TCACAGATGGCCTTGATGCTGC | -0.333
TTTCTCTGTGAGGGTTTCCATT | -0.964
TAGGTTTTCTCTGTGAGGGTTT | 0.619
TTTGGCATCATAGTGCTGGGTC | 0.651
TAGCTTGCAAGTGGTGACCTGG | -0.539
TTGCCATGAATAAATGTGTTGA | -0.499
AATGTGTTGATGTCTTTGCAGG | -1.22
TTAGGTTTTCTCTGTGAGGGTT | 0.674
TTGATGTCTTTGCAGGGTGAGG | -1.52
TGTGTACCTGGAGTTATCCTGA | 0.329

The sequences below were run against ANK1 in the same assay as above. Settings: shRNA.

Sequence | sensor-assay potency score (higher = more potent)
TTGGTCTTGGTTTCTATCTGGG | -0.274
TCTATCTGTCGAACCACCTTGC | 0.271
TCGTATTGCAACAGGAGCCGGA | -0.769
TTCTAGAATGATTTCTTTGTGC | 0.132
TTGTGCAGCATCTTGCAGGTAT | 0.193
TTGCAGGTATGAGACAATCGAG | -1
TGTGGTGTGAAATTGACGCTGG | 0.797
TCATCTGTCATGCAGTAGCAGC | -1.12
TTCTCTTCATCAACATCCCTGG | -0.331
TAGAATGATTTCTTTGTGCAGA | -0.0456
TCACTGACTAACACGAAACTGG | -0.214
TTAGTGACAAGCTCATCCGGGA | -0.401
TTGATGTTTCCATAGTGACTGG | -0.739
TCTCTTCTGACCTCTGACCTTC | -0.43
TATTCTGAAACTCATTCCCCTG | -1.12
TATCTGTCGAACCACCTTGCGA | -1.29
TTCATCTTCCGAGACATCCAGG | -0.548
TTGACTTTGGCTTTGTTCTGGA | 0.642
TCGGTGACCGCGTCGATCGAGG | -1.26
TGGACAAGTCTATCTGTCGAAC | -1.67
TTGCGAATGATCTTCTTGGTGA | 0.462
TGCACCTGTCGCGTCATCCTGC | -1.06
TTGGTGACGGCATTCTCCGGGA | -0.46
TAGCTTCGGCACAAAATCCAGC | -0.878

These sequences were tested against ANKRD22 in the same assay as above. Settings: shRNA.

Sequence | sensor-assay potency score (higher = more potent)
TAGCATTCGTACAAGAGCCTCA | 0.13
ATTAAAGCCATCTTGAACGTTG | -0.412
TATCCAGTGAGCTCTCACCATG | -1.62
TAAATTTTTTCTTCACAGCATA | -1.16
TTTCTTCACAGCATAATGCAAG | -0.597

Source: the OligoGym collection
